About 7,900 targets were measured; listed, in parts, are those with a hit and a random draw of the rest. About 0.6% of all pairs of compound and target were hits. Unmarked numbers belong to inactive results.
What was measured:
Experiment in all cases: log2 fold change, soluble protein after heating vs DMSO (PISA); higher = thermal stabilisation; K562 cells, 10 uM, 30 min; active = over 0.2 and 3.5 SD of the protein, either way, in both replicates (recomputed)
[1] = compound: CS(=O)(=O)c1ccc(-c2cnc(N)c(C(=O)Nc3ccccc3)n2)cc1
Method in brief: (§1)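 Soluble protein was defined as the supernatant after 21,000xg for 90 min. It came from K562 cells at 2×10^6 cells/mL given 10 μM compound for 30 min, heated in aliquots for 3 min across 48°C-58°C, pooled, and extracted in PBS with 0.5% NP-40 at 4°C, and was quantified by TMTpro 16plex LC-MS/MS with equalised channel sums. Thermal stability against control samples, from duplicates, is reported as log2 fold change.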

crizotinib = compound: C[C@@H](Oc1cc(-c2cnn(C3CCNCC3)c2)cnc1N)c1c(Cl)ccc(F)c1Cl [crizotinib]
Method in brief: as §1

[2] = compound: C[C@@H]1COCCN1C2=NC(=NC(=C2)C3(CC3)S(=O)(=O)C)C4=C5C=CNC5=CC=C4
Method in brief: as §1

[3] = compound: C[C@H](C1=CC=C(C=C1)C(=O)NC2=C3C=CNC3=NC=C2)N
Method in brief: as §1

duvelisib = compound: C[C@H](Nc1ncnc2nc[nH]c12)c1cc2cccc(Cl)c2c(=O)n1-c1ccccc1 [duvelisib]
Method in brief: as §1

gandotinib = compound: Cc1cc(Nc2cc(CN3CCOCC3)c3nc(C)c(Cc4ccc(Cl)cc4F)n3n2)n[nH]1 [gandotinib]
Method in brief: as §1

tozasertib = compound: Cc1cc(Nc2cc(N3CCN(C)CC3)nc(Sc3ccc(NC(=O)C4CC4)cc3)n2)n[nH]1 [tozasertib]
Method in brief: as §1

[4] = compound: Cc1cc(SCc2sc(-c3ccc(C(F)(F)F)cc3)nc2C)ccc1OCC(=O)O
Method in brief: as §1

doramapimod = compound: Cc1ccc(-n2nc(C(C)(C)C)cc2NC(=O)Nc2ccc(OCCN3CCOCC3)c3ccccc23)cc1 [doramapimod]
Method in brief: as §1

ispinesib = compound: Cc1ccc(C(=O)N(CCCN)[C@@H](c2nc3cc(Cl)ccc3c(=O)n2Cc2ccccc2)C(C)C)cc1 [ispinesib]
Method in brief: as §1

bafetinib = compound: Cc1ccc(NC(=O)c2ccc(CN3CC[C@H](N(C)C)C3)c(C(F)(F)F)c2)cc1Nc1nccc(-c2cncnc2)n1 [bafetinib]
Method in brief: as §1

[5] = compound: Cc1cccc(CC(=O)N2CCc3c2ccc(-c2cn(C)c4ncnc(N)c24)c3F)n1
Method in brief: as §1

nilotinib = compound: Cc1cn(-c2cc(NC(=O)c3ccc(C)c(Nc4nccc(-c5cccnc5)n4)c3)cc(C(F)(F)F)c2)cn1 [nilotinib]
Method in brief: as §1

[6] = compound: Cc1nc(Nc2n[nH]c3c2CN(C(=O)N[C@H](CN(C)C)c2ccccc2)C3(C)C)c2sccc2n1
Method in brief: as §1

dasatinib = compound: Cc1nc(Nc2ncc(C(=O)Nc3c(C)cccc3Cl)s2)cc(N2CCN(CCO)CC2)n1 [dasatinib]
Method in brief: as §1

[7] = compound: Cc1ncc(-c2ccnc(Nc3ccc(S(C)(=O)=O)cc3)n2)n1C(C)C
Method in brief: as §1

[8] = compound: Cn1cc(-c2ccc3c(c2)CCN3C(=O)Cc2cccc(C(F)(F)F)c2)c2c(N)ncnc21
Method in brief: as §1

[9] = compound: Cn1cc(-c2ccc3nnc(C(F)(F)c4ccc5ncccc5c4)n3n2)cn1
Method in brief: as §1

tipifarnib = compound: Cn1cncc1[C@@](N)(c1ccc(Cl)cc1)c1ccc2c(c1)c(-c1cccc(Cl)c1)cc(=O)n2C [tipifarnib]
Method in brief: as §1

mubritinib = compound: FC(F)(F)c1ccc(/C=C/c2nc(COc3ccc(CCCCn4ccnn4)cc3)co2)cc1 [mubritinib]
Method in brief: as §1

Chain of UniProt Q9UKL6 (Q9UKL6 whole entry, looked up): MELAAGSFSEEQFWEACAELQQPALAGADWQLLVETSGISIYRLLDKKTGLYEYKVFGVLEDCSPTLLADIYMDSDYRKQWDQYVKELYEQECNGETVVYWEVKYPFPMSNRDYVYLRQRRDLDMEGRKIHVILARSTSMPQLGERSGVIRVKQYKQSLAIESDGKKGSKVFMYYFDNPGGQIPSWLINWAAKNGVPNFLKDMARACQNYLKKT
Chain of UniProt P10644 (P10644 whole entry, looked up): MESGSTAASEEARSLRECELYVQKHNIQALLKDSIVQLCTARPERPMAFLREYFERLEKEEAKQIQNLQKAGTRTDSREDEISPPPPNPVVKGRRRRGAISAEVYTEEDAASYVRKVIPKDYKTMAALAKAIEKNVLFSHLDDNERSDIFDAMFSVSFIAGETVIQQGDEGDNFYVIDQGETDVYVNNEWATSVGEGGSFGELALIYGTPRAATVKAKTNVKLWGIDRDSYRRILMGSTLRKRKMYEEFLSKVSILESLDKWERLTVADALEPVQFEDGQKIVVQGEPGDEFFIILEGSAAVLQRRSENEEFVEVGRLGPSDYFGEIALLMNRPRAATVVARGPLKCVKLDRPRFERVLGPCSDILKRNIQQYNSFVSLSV
Chain of UniProt Q15121 (Q15121 whole entry, looked up): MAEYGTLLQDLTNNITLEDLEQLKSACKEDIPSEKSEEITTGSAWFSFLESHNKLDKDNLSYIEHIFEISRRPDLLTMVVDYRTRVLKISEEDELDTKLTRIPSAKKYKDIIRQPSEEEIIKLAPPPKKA
Chain of UniProt P46020 (P46020 whole entry, looked up): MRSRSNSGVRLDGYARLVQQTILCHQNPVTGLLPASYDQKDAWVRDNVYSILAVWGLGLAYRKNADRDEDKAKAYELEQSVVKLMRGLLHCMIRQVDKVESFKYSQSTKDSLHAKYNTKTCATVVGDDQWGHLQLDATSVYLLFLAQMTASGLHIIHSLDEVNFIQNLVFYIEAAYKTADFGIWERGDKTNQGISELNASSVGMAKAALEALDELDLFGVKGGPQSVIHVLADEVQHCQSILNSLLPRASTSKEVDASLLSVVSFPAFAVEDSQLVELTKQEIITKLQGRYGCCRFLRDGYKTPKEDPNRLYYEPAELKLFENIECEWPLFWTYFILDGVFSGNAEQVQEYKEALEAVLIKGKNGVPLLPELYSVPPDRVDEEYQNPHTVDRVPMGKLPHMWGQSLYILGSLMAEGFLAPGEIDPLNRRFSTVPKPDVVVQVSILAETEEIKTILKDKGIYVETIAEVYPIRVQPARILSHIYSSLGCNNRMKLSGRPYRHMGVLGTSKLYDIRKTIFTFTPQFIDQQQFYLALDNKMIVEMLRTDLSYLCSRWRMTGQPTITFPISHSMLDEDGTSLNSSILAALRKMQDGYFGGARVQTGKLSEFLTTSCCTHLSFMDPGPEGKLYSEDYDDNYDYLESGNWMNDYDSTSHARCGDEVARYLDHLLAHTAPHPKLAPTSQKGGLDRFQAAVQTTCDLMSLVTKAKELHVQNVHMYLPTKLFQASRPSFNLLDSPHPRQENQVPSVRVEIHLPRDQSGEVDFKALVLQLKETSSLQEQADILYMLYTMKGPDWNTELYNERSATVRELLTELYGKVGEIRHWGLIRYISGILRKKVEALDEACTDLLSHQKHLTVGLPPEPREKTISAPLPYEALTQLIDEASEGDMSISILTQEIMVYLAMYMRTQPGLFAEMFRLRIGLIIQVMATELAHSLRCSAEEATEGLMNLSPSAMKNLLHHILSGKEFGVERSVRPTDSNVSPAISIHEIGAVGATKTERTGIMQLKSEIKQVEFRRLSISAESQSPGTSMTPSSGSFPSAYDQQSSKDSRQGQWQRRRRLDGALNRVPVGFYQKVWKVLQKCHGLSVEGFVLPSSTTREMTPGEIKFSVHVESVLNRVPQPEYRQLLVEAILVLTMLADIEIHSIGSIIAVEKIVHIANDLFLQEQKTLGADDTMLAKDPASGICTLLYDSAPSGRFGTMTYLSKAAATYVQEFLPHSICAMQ
Chain of UniProt Q8WXF1 (Q8WXF1 whole entry, looked up): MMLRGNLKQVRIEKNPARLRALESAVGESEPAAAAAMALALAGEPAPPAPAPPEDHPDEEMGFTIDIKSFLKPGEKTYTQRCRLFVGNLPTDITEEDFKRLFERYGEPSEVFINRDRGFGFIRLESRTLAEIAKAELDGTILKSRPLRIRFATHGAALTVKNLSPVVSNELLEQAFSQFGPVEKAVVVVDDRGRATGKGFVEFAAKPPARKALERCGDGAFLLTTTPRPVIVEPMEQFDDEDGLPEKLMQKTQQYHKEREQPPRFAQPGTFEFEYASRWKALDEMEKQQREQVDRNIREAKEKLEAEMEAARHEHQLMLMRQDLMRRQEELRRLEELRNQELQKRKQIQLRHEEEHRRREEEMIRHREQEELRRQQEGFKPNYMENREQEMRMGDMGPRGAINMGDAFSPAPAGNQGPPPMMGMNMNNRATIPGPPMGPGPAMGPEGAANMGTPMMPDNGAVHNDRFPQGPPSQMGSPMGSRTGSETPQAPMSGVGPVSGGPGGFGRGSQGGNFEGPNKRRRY
Chain of UniProt O95394 (O95394 whole entry, looked up): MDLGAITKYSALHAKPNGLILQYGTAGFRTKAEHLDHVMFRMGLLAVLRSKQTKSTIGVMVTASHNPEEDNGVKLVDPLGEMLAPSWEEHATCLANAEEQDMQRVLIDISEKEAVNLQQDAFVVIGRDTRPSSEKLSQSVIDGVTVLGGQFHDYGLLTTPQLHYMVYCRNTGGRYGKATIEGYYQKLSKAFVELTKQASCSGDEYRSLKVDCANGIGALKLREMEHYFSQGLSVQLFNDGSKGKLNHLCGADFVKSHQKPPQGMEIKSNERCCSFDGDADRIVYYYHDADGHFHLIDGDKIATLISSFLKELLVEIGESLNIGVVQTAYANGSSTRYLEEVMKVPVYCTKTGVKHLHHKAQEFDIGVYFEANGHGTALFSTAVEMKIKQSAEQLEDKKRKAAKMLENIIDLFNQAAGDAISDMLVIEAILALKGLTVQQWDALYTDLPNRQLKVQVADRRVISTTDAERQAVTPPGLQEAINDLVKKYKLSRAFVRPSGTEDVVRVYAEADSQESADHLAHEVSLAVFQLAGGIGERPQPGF
Chain of UniProt O95453 (O95453 whole entry, looked up): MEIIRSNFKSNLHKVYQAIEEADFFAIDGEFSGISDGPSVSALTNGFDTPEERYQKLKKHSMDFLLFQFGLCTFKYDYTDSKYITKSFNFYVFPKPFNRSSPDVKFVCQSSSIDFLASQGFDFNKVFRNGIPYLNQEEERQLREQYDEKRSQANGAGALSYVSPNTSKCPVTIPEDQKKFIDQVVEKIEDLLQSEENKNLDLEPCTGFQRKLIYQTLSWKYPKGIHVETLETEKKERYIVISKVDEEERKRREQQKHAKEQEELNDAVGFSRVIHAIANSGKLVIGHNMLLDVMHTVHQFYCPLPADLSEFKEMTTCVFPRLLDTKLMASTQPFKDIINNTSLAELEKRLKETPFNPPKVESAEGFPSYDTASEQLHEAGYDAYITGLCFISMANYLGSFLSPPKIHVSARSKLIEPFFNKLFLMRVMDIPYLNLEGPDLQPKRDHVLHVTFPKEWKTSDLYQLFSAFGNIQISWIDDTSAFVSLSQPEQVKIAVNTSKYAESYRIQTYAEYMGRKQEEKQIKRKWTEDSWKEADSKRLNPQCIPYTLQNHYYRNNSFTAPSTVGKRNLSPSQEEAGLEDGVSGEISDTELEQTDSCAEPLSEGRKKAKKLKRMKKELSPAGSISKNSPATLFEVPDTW
Chain of UniProt O15067 (O15067 whole entry, looked up): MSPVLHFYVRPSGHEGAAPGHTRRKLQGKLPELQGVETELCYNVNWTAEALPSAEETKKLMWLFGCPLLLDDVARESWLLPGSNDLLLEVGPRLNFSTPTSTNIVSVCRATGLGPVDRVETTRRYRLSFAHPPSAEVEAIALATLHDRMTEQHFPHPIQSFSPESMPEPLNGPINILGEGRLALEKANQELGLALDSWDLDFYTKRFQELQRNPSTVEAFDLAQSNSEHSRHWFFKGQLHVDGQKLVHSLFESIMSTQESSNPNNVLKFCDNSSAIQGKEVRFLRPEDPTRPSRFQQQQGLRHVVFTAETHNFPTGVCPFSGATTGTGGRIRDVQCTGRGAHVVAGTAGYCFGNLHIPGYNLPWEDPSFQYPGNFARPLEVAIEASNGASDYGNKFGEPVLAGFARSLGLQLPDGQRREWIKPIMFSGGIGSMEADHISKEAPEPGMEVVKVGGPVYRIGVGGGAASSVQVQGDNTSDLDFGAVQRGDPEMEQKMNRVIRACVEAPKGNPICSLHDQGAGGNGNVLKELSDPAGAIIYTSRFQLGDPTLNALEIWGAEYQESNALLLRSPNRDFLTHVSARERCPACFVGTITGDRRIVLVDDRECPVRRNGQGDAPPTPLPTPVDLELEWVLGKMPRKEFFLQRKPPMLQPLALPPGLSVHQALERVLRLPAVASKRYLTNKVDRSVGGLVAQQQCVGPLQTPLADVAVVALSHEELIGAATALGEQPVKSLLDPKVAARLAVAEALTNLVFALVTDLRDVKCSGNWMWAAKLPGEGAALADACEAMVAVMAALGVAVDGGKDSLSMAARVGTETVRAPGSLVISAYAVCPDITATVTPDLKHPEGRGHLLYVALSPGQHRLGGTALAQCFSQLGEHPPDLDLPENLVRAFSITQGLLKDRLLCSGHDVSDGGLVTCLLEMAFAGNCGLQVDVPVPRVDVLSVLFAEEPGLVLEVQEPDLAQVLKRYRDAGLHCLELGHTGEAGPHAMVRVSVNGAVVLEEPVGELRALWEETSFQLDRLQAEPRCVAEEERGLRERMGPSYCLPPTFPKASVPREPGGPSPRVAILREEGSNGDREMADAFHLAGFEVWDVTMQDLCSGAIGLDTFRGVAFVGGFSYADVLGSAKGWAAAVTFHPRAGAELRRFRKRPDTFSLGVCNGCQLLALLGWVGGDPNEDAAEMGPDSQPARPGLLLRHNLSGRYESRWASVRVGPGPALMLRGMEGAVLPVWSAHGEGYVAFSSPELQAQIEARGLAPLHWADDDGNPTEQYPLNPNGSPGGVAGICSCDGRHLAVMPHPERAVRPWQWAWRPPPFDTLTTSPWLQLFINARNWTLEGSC

Target	log2 fold change [1]	log2 fold change (crizotinib)	log2 fold change [2]	log2 fold change [3]	log2 fold change (duvelisib)	log2 fold change (gandotinib)	log2 fold change (tozasertib)	log2 fold change [4]	log2 fold change (doramapimod)	log2 fold change (ispinesib)	log2 fold change (bafetinib)	log2 fold change [5]	log2 fold change (nilotinib)	log2 fold change [6]	log2 fold change (dasatinib)	log2 fold change [7]	log2 fold change [8]	log2 fold change [9]	log2 fold change (tipifarnib)	log2 fold change (mubritinib)
PSMD2 (UniProt Q13200)	0.017	0.019	-0.063	0.075	-0.064	0.015	0.023	0.004	0.021	-0.017	0.079	0	-0.031	0.061	0.031	-0.005	-0.12	-0.006	0.07	-0.038
QKI (UniProt Q96PU8)	-0.057	0.075	0.046	-0.079	0.032	-0.093	0.027	0.034	0	-0.034	-0.001	0.058	-0.015	-0.105	-0.029	-0.093	-0.007	-0.036	-0.015	0.003
POLR2K (UniProt P53803)	0.029	0.18	0.074	0.098	0.154	-0.011	-0.065	0.001	-0.059	0.029	-0.052	-0.057	-0.021	0.029	0.081	0.089	0.006	0.019	-0.036	-0.008
PEA15 isoform 2 (UniProt Q15121)	0.012	0.136	0.141	-0.048	0.074	-0.073	0.103	0.048	0.003	0.034	-0.077	-0.008	0	-0.4 (active)	-0.026	-0.004	0.036	0.021	0.04	0.054
PCK2 (UniProt Q16822)	0.009	0.17	0.01	-0.098	0.064	0	0	-0.012	0	0.076	-0.052	0.027	-0.05	0.027	-0.035	-0.006	0.041	0.003	0	-0.022
PFAS (UniProt O15067)	-0.062	0.124	0.014	0	-0.026	-0.152	-0.132	0.081	-0.018	0.128	0.033	0.311	-0.359 (active)	-0.113	-0.003	0.059	0.341 (active)	0.06	0.018	0.52 (active)
PRKAR1A (UniProt P10644)	0.209	0.259	0.03	0.173	0.208	0.139	0.041	0.001	0	-0.06	0.232	-0.006	0.12	0.195	-0.046	0.152	0	0.281	0.231	-0.169
POLD1 (UniProt P28340)	0.019	-0.042	0.041	-0.025	0.004	0.036	0.016	0.046	-0.018	-0.01	-0.055	0.023	-0.03	-0.006	-0.049	-0.052	0.063	0.01	-0.066	0.006
PCTP (UniProt Q9UKL6)	0.094	-0.135	0.031	0.003	-0.039	0.029	-0.042	-0.033	-0.048	0.015	-0.067	-0.004	-0.04	0.114	-0.024	-0.017	0.065	0.036	-0.104	0.063
PARN (UniProt O95453)	0.028	-0.095	0.125	-0.025	0.048	-0.127	0.024	0.069	-0.037	-0.021	-0.104	0.019	-0.018	-0.073	-0.182	-0.011	-0.003	0.018	-0.01	0.076
PRMT7 (UniProt Q9NVM4)	0.063	-0.142	0.075	0.083	0.037	0.067	0.01	0.12	0.038	0.065	-0.114	-0.086	-0.002	-0.047	-0.213	-0.01	-0.038	0.124	-0.116	0.092
POTEI (UniProt P0CG38)	-0.009	0.109	0.241	-0.096	0.019	-0.019	0.032	-0.021	-0.739 (active)	0.131	-0.052	-0.02	0.046	-0.049	0.087	0.043	-0.005	-0.003	-0.019	0.004
PRKCB isoform 2 (UniProt P05771)	0.019	-0.039	0.039	-0.063	0.035	-0.079	0.018	0.032	-0.01	-0.017	-0.037	0.025	-0.022	-0.3 (active)	-0.054	0.034	0.04	0	-0.051	0.054
PGM3 isoform 4 (UniProt O95394)	0.025	-0.098	0.04	-0.024	0.043	-0.034	-0.019	0.108	0.016	-0.09	0.056	0.153	-0.022	0.021	-0.145	-0.003	0.106	0.02	-0.079	0.293 (active)
PHKA1 (UniProt P46020)	-0.036	-0.05	-0.048	0.189	-0.074	-0.015	0.279	0.075	0.037	-0.07	0.023	-0.004	-0.233	-0.021	-0.303	0.023	0.027	-0.092	0.083	-0.04
PSPC1 (UniProt Q8WXF1)	-0.068	0.076	-0.044	0.088	-0.03	-0.09	0.01	0.04	-0.028	-0.217	0.015	0.088	-0.004	-0.179	-0.02	-0.112	-0.003	0	-0.004	-0.033

Reference: the supplement of paper PMC10849652
